# In the supplement of paper PMC4466140:
# B1: unnamed (peptide)
# chain: NLPKRKPPKLQGPFS
# Target: ScBbc1
# Experiment: SPOT peptide array binding signal intensity (averaged, normalized) (arbitrary units (background-subtracted, floor 0; scale differs between SH3 domains)); higher = stronger binding of the SH3 domain to the peptide
# Procedure, shortened: (§1)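 E. coli BL21(DE3) was used to express GST-fused SH3 domains from four yeast species, which were then purified on glutathione Sepharose. These were incubated at 10 μg/ml in TBS-based blocking buffer overnight at 4°C on cellulose membranes carrying synthetic 15-mer peptides, in which cysteines were replaced by serines. Binding signal is the replicate average of normalized, background-subtracted spot intensity, in arbitrary units that differ between domains.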
row,Binder,SPOT peptide array binding signal intensity
1,B1,6.25

# Target: ScBem1-D1
# Experiment: as above
# Procedure, shortened: as §1
row,Binder,SPOT peptide array binding signal intensity
1,B1,16

# Target: ScBzz1-D1
# Experiment: as above
# Procedure, shortened: as §1
row,Binder,SPOT peptide array binding signal intensity
1,B1,39.5

# Target: ScBzz1-D2
# Experiment: as above
# Procedure, shortened: as §1
row,Binder,SPOT peptide array binding signal intensity
1,B1,4

# Target: ScCyk3
# Experiment: as above
# Procedure, shortened: as §1
row,Binder,SPOT peptide array binding signal intensity
1,B1,113

# Target: ScFus1
# Experiment: as above
# Procedure, shortened: as §1
row,Binder,SPOT peptide array binding signal intensity
1,B1,162

# Target: ScHof1
# Experiment: as above
# Procedure, shortened: as §1
row,Binder,SPOT peptide array binding signal intensity
1,B1,1.25

# Target: ScHse1
# Experiment: as above
# Procedure, shortened: as §1
row,Binder,SPOT peptide array binding signal intensity
1,B1,1280

# Target: ScLsb1
# Experiment: as above
# Procedure, shortened: as §1
row,Binder,SPOT peptide array binding signal intensity
1,B1,0.5

# Target: ScLsb2
# Experiment: as above
# Procedure, shortened: as §1
row,Binder,SPOT peptide array binding signal intensity
1,B1,3.5

# Target: ScLsb3
# Experiment: as above
# Procedure, shortened: as §1
row,Binder,SPOT peptide array binding signal intensity
1,B1,328

# Target: ScLsb4
# Experiment: as above
# Procedure, shortened: as §1
row,Binder,SPOT peptide array binding signal intensity
1,B1,21.5

# Target: ScMyo3
# Experiment: as above
# Procedure, shortened: as §1
row,Binder,SPOT peptide array binding signal intensity
1,B1,63.2

# Target: ScMyo5
# Experiment: as above
# Procedure, shortened: as §1
row,Binder,SPOT peptide array binding signal intensity
1,B1,29.5

# Target: ScNbp2
# Experiment: as above
# Procedure, shortened: as §1
row,Binder,SPOT peptide array binding signal intensity
1,B1,475

# Target: ScPex13
# Experiment: as above
# Procedure, shortened: as §1
row,Binder,SPOT peptide array binding signal intensity
1,B1,2

# Target: ScRvs167
# Experiment: as above
# Procedure, shortened: as §1
row,Binder,SPOT peptide array binding signal intensity
1,B1,23

# Target: ScSho1
# Experiment: as above
# Procedure, shortened: as §1
row,Binder,SPOT peptide array binding signal intensity
1,B1,408

# Target: ScSla1-D1-D2
# Experiment: as above
# Procedure, shortened: as §1
row,Binder,SPOT peptide array binding signal intensity
1,B1,164

# Target: ScSla1-D3
# Experiment: as above
# Procedure, shortened: as §1
row,Binder,SPOT peptide array binding signal intensity
1,B1,12.5

# Target: SpAbp1-D1
# Experiment: as above
# Procedure, shortened: as §1
row,Binder,SPOT peptide array binding signal intensity
1,B1,498

# Target: SpBbc1
# Experiment: as above
# Procedure, shortened: as §1
row,Binder,SPOT peptide array binding signal intensity
1,B1,1.5

# Target: SpBzz1-D1
# Experiment: as above
# Procedure, shortened: as §1
row,Binder,SPOT peptide array binding signal intensity
1,B1,382

# Target: SpBzz1-D2
# Experiment: as above
# Procedure, shortened: as §1
row,Binder,SPOT peptide array binding signal intensity
1,B1,0.5

# Target: SpCyk3
# Experiment: as above
# Procedure, shortened: as §1
row,Binder,SPOT peptide array binding signal intensity
1,B1,1

# Target: SpHof1
# Experiment: as above
# Procedure, shortened: as §1
row,Binder,SPOT peptide array binding signal intensity
1,B1,117

# Target: SpHof1-2
# Experiment: as above
# Procedure, shortened: as §1
row,Binder,SPOT peptide array binding signal intensity
1,B1,3.25

# Target: SpHof1-3
# Experiment: as above
# Procedure, shortened: as §1
row,Binder,SPOT peptide array binding signal intensity
1,B1,475

# Target: SpHse1
# Experiment: as above
# Procedure, shortened: as §1
row,Binder,SPOT peptide array binding signal intensity
1,B1,722

# Target: SpLsb1
# Experiment: as above
# Procedure, shortened: as §1
row,Binder,SPOT peptide array binding signal intensity
1,B1,5

# Target: SpLsb4
# Experiment: as above
# Procedure, shortened: as §1
row,Binder,SPOT peptide array binding signal intensity
1,B1,756

# Target: SpMyo1
# Experiment: as above
# Procedure, shortened: as §1
row,Binder,SPOT peptide array binding signal intensity
1,B1,254

# Target: SpNbp2
# Experiment: as above
# Procedure, shortened: as §1
row,Binder,SPOT peptide array binding signal intensity
1,B1,82.5

# Target: SpPex13
# Experiment: as above
# Procedure, shortened: as §1
row,Binder,SPOT peptide array binding signal intensity
1,B1,5

# Target: SpRvs167
# Experiment: as above
# Procedure, shortened: as §1
row,Binder,SPOT peptide array binding signal intensity
1,B1,7.17

# Target: SpSla1-D1-D2
# Experiment: as above
# Procedure, shortened: as §1
row,Binder,SPOT peptide array binding signal intensity
1,B1,≤ 0

# Target: SpSla1-D3
# Experiment: as above
# Procedure, shortened: as §1
row,Binder,SPOT peptide array binding signal intensity
1,B1,1
